Assay results as given in PubChem BioAssay AID1159580 (chemical genetic matrix, 2015).
Where “and” joins values, the source holds several entries; their conditions need not be identical. Equal values may be shown once. In all, about 5,500 compounds went through this assay and about 2,000 (36%) were called active. Roughly 18% stayed inconclusive and do not appear here. No stated cut-off is given here; in the data, active means normalized growth mostly below about 0.91 (no sharp cut-off); inconclusive means no clear call, values can overlap the other calls; inactive means mostly above about 0.92. The list shows a part of the results. Where a SMILES comes first, the peptide text is derived from it.

Experiment: chemical genetic growth profiling, strain panel (AID 1159580);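 further: tested at 20 µM; growth read once vehicle control cultures reached saturation at 30 °C; 1 = growth at the plate median or of vehicle wells; lower values mean less growth of the strain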
Conditions: S. cerevisiae deletion strains, growth OD

Measured: normalized growth

CC(=O)N[C@@H](CC(=O)O)C(=O)N[C@@H](CCC(=O)O)C(=O)O (Ac-Asp-Glu-OH)
inactive: locus YAL013W, strain DEP1, active compounds read low 0.996 | locus YAL021C, strain ccr4, active compounds read low 1 | locus YAL026C, strain drs2, active compounds read low 1.01 | locus YAL030W, strain snc1, active compounds read low 1.01 | locus YBL061C, strain skt5, active compounds read low 1 | locus YBR009C, strain hhf1, active compounds read low 0.969 | locus YBR021W, strain FUR4, active compounds read low 1.02 | locus YBR023C, strain chs3, active compounds read low 1.01 | locus YBR171W, strain sec66, active compounds read low 1 | locus YBR229C, strain ROT2, active compounds read low 1.01 | locus YBR231C, strain swc5, active compounds read low 0.997 | locus YBR279W, strain paf1, active compounds read low 1 | locus YCL011C, strain gbp2, active compounds read low 1 | locus YCL016C, strain dcc1, active compounds read low 0.998 | locus YCL029C, strain bik1, active compounds read low 0.989 | locus YCL061C, strain MRC1, active compounds read low 1 | locus YCL069W, strain vba3, active compounds read low 1 | locus YCR088W, strain abp1, active compounds read low 1 | locus YDL005C, strain med2, active compounds read low 1 | locus YDL035C, strain GPR1, active compounds read low 1.01 | locus YDL040C, strain nat1, active compounds read low 0.998 | locus YDL074C, strain BRE1, active compounds read low 1.03 | locus YDL101C, strain DUN1, active compounds read low 1.03 | locus YDL134C, strain PPH21, active compounds read low 1.02 | locus YDL185W, strain tfp1, active compounds read low 1 | locus YDL192W, strain arf1, active compounds read low 0.996 | locus YDR001C, strain nth1, active compounds read low 1 | locus YDR069C, strain doa4, active compounds read low 1 | locus YDR101C, strain arx1, active compounds read low 0.98 | locus YDR137W, strain rgp1, active compounds read low 1.03 | locus YDR150W, strain NUM1, active compounds read low 1.02 | locus YDR159W, strain sac3, active compounds read low 0.983 | locus YDR162C, strain NBP2, active compounds read low 1.02 | locus YDR195W, strain ref2 0.985 | locus YDR297W, strain sur2, active compounds read low 0.996 | locus YDR318W, strain mcm21, active compounds read low 0.981 | locus YDR334W, strain swr1, active compounds read low 1.01 | locus YDR335W, strain msn5, active compounds read low 1 | locus YDR388W, active compounds read low 0.989 | locus YDR392W, strain spt3, active compounds read low 0.898 | locus YDR502C, strain sam2, active compounds read low 0.989 | locus YEL003W, strain gim4, active compounds read low 1 | locus YEL037C, strain rad23, active compounds read low 1.01 | locus YEL061C, strain CIN8 (second series), active compounds read low 1 | locus YEL061C, strain CIN8, active compounds read low 1.01 | locus YER015W, strain faa2, active compounds read low 1 | locus YER016W, strain bim1, active compounds read low 1 | locus YER110C, active compounds read low 0.987 | locus YER111C, strain swi4, active compounds read low 0.993 | locus YER155C, strain BEM2 (second series), active compounds read low 1.01 | locus YER155C, strain BEM2, active compounds read low 1.01 | locus YER167W, strain BCK2, active compounds read low 1 | locus YFR010W, strain ubp6, active compounds read low 1.01 | locus YGL078C, strain dbp3, active compounds read low 0.993 | locus YGL086W, strain mad1, active compounds read low 0.994 | locus YGL167C, strain pmr1, active compounds read low 0.995 | locus YGL173C, strain kem1, active compounds read low 1.01 | locus YGL227W, strain vid30, active compounds read low 1 | locus YGL240W, strain doc1, active compounds read low 0.987 | locus YGL248W, strain PDE1, active compounds read low 1.02 | locus YGL253W, strain hxk2, active compounds read low 1.02 | locus YGR078C, strain PAC10, active compounds read low 1.01 | locus YGR135W, strain pre9, active compounds read low 0.995 | locus YGR229C, strain SMI1, active compounds read low 1.01 | locus YGR252W, strain gcn5, active compounds read low 0.97 | locus YHR013C, strain ard1, active compounds read low 0.977 | locus YHR027C, strain rpn1, active compounds read low 1.01 | locus YHR030C, strain SLT2, active compounds read low 1.01 and 0.999 | locus YHR079C, strain IRE1 (second series), active compounds read low 0.992 | locus YHR079C, strain IRE1, active compounds read low 0.99 | locus YHR094C, strain hxt1, active compounds read low 0.985 | locus YHR129C, strain ARP1, active compounds read low 1.01 | locus YHR142W, strain chs7, active compounds read low 1.04 | locus YHR200W, strain rpn10, active compounds read low 0.998 | locus YIL066C, strain RNR3, active compounds read low 1.01 | locus YIL073C, strain SPO22, active compounds read low 1 | locus YIL125W, strain kgd1, active compounds read low 0.982 | locus YIR030C, strain dcg1, active compounds read low 0.992 | locus YJL092W, strain hpr5, active compounds read low 1.01 | locus YJL095W, strain BCK1 (second series), active compounds read low 1 | locus YJL095W, strain BCK1, active compounds read low 1.02 and 0.976 | locus YJL115W, strain asf1, active compounds read low 0.999 | locus YJL129C, strain trk1, active compounds read low 1.01 | locus YJL134W, strain LCB3, active compounds read low 1.01 | locus YJL154C, strain vps35, active compounds read low 1 | locus YJL164C, strain tpk1, active compounds read low 1 | locus YJL166W, strain qcr8, active compounds read low 1.01 | locus YJL168C, strain set2, active compounds read low 0.99 | locus YJL187C, strain SWE1 (second series), active compounds read low 1.01 | locus YJL187C, strain SWE1, active compounds read low 1 | locus YJR043C, strain POL32, active compounds read low 1.01 | locus YJR066W, strain TOR1, active compounds read low 0.904
